Source: PubChem BioAssay (NCATS)
Where “and” joins values, the source holds several entries; their conditions need not be identical. Equal values may be shown once. Inconclusive results are not listed. A call without a number means that no potency is given here. Calls of active or inactive are those of the source. Unless noted, the call rests on the fitted dose curve.

Legend:
[1] = biological target: Bile acid receptor (Homo sapiens) (UniProt Q96RI1); test: qHTS assay for small molecule antagonists of farnesoid X receptor signaling (AID 588526)
Procedure, shortened: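 Beta-lactamase reporter antagonist mode: HEK293T FXR-UAS-bla cells, titrated compound, CDCA stimulation, 16 h 37 C, CCF4 dye 2 h RT. Data normalized to CDCA 50 uM and DMSO; Hill-fit IC50.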

[2] = biological target: Glucocorticoid receptor (Homo sapiens) (UniProt P04150); test: qHTS assay for small molecule agonists of glucocorticoid receptor signaling (AID 588532; active means well fitted curve in the direction sought with a large enough effect in the signal ratio, with a control signal flat; the % refers to the signal ratio); conditions: HeLa MMTV-bla, beta-lactamase ratio, agonist, 18 h; stronger effect = higher value; percent of dexamethasone control, DMSO zero
Procedure, shortened: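 Using MMTV-bla HeLa cells in medium with 1% stripped FBS and 25 mM HEPES, compounds were titrated and incubated overnight-length (18 h). Beta-lactamase cleavage of CCF4 was quantified by dual-emission fluorescence.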

[3] = biological target: Glucocorticoid receptor (Homo sapiens) (UniProt P04150); test: qHTS assay for small molecule antagonists of glucocorticoid receptor signaling (AID 588533; active means well fitted inhibition curve with a large enough effect in the signal ratio, with a control signal flat, not every such curve was filed as active; the % refers to the signal ratio;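 further: cells stimulated with 2 nM dexamethasone as agonist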)
Procedure, shortened: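 Antagonist-mode qHTS: compound titrations added to GRE-bla HeLa cells, then dexamethasone 2 nM final; 18 h, 37 C. CCF4 FRET fluorescence normalized to dexamethasone and DMSO; IC50 from Hill fit.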

[4] = qHTS assay for small molecule antagonists of peroxisome proliferator-activated receptor delta signaling (AID 588535; active means well fitted inhibition curve with a large enough effect in the signal ratio, with a control signal flat, not every such curve was filed as active; the % refers to the signal ratio;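 on max response: cells co-treated with a PPAR-delta agonist as stimulator during compound exposure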); conditions: HEK293T PPARd-UAS-bla, beta-lactamase FRET ratio, 18 h; 460 nm channel
Procedure, shortened: (§1)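 Antagonist-mode qHTS using GeneBLAzer PPAR-delta-UAS-bla HEK293T cells; compound exposure 18 hrs at 37 C over a titration. Ratiometric CCF4 fluorescence at 460/530 nm; concentration-response points fitted to the Hill equation.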

[5] = biological target: Peroxisome proliferator-activated receptor delta (Homo sapiens) (UniProt Q03181); test: as above
Procedure, shortened: as §1

[6] = biological target: Peroxisome proliferator-activated receptor gamma (Homo sapiens) (UniProt P37231); test: qHTS assay for small molecule agonists of peroxisome proliferator-activated receptor gamma signaling (AID 588536; active means well fitted curve in the direction sought with a large enough effect in the signal ratio, with a control signal flat, not every such curve was filed as active; the % refers to the signal ratio)
Procedure, shortened: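 Beta-lactamase reporter read-out: CCF4 fluorescence (ex 405, em 460/530 nm) after 2 h at RT. HEK293 GeneBLAzer cells were treated for 16 h at 37 C. Hill fits gave EC50 and efficacy versus 2 uM rosiglitazone (100%) and DMSO (0%).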

[7] = biological target: Peroxisome proliferator-activated receptor gamma (Homo sapiens) (UniProt P37231); test: qHTS assay for small molecule antagonists of peroxisome proliferator-activated receptor gamma signaling (AID 588537; active means well fitted inhibition curve with a large enough effect in the signal ratio, with a control signal flat, not every such curve was filed as active; the % refers to the signal ratio;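 further: reporter cells co-stimulated with 50 nM rosiglitazone agonist during compound treatment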)
Procedure, shortened: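 Cell-based beta-lactamase assay; GW9662 served as the antagonist control. Stimulation used rosiglitazone, final 50 nM, 16 h, 37 C.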

[8] = biological target: Vitamin D3 receptor (Homo sapiens) (UniProt P11473); test: qHTS assay for small molecule antagonists of vitamin D receptor signaling (AID 588541);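 further: receptor activated by calcitriol during compound treatment; series mostly up to about 77 µM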
Procedure, shortened: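 Antagonist-mode beta-lactamase reporter assay: HEK293T VDR-UAS-bla cells were exposed to titrated compound alongside 1-alpha,25-dihydroxyvitamin D3 at 3 nM final for 16 h. Values were normalized to the 50 nM agonist control and DMSO basal, with IC50 and efficacy from Hill equation fits.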

[9] = biological target: Vitamin D3 receptor (Homo sapiens) (UniProt P11473); test: qHTS assay for small molecule agonists of vitamin D receptor signaling (AID 588543)
Procedure, shortened: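 VDR-UAS-bla HEK293T cells, 2000/well, 2% charcoal-stripped FBS; compound titration 16 h at 37 C; CCF4 beta-lactamase ratio read. Normalized to 50 nM 1-alpha,25-dihydroxyvitamin D3 (100%) and DMSO; Hill fit gives EC50, efficacy.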

[10] = qHTS assay for small molecule agonists of retinoid X receptor alpha signaling (AID 588544); conditions: HEK293T RXRa-UAS-bla, beta-lactamase reporter, 18 h; 530 nm emission
[11] = biological target: Retinoic acid receptor RXR-alpha (Homo sapiens) (UniProt P19793); test: as above
[12] = biological target: Thyroid hormone receptor beta (Homo sapiens) (UniProt P10828); test: qHTS assay for small molecule agonists of thyroid hormone receptor beta signaling (AID 588545)
Procedure, shortened: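 Compounds were tested as agonists in TR-UAS-bla-GripTite HEK 293 cells. After 18 hrs at 37 C, CCF4 substrate was added and fluorescence read after 2 hrs at room temperature.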

[13] = qHTS assay for small molecule antagonists of retinoid X receptor alpha signaling (AID 588546; active means well fitted inhibition curve with a large enough effect in the signal ratio, with a control signal flat, not every such curve was filed as active; the % refers to the signal ratio;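 further: cells stimulated with 9-cis-retinoic acid as agonist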); conditions: HEK293T RXRa-UAS-bla, beta-lactamase ratio, antagonist mode; measured here: W530 green channel, cytotoxicity proxy
Procedure, shortened: (§2)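 Beta-lactamase reporter inhibition, read as CCF4 fluorescence ratio (ex 405, em 460/530 nm) after 2 h at RT. HEK293T UAS-bla cells, 2500/well, were stimulated with 9-cis-RA at 500 or 100 nM final alongside test compound for 18 h at 37 C.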

[14] = biological target: Retinoic acid receptor RXR-alpha (Homo sapiens) (UniProt P19793); test: as above; conditions: HEK293T RXRa-UAS-bla, beta-lactamase ratio, antagonist mode
Procedure, shortened: as §2

[15] = biological target: Thyroid hormone receptor beta (Homo sapiens) (UniProt P10828); test: qHTS assay for small molecule antagonists of thyroid hormone receptor beta signaling (AID 588547; active means well fitted inhibition curve with a large enough effect in the signal ratio, with a control signal flat, not every such curve was filed as active; the % refers to the signal ratio;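 further: cells stimulated with 0.4 nM T3 agonist during compound exposure; series mostly up to about 77 µM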); conditions: TR-UAS-bla HEK293, beta-lactamase ratio, antagonist mode, 18 h
Procedure, shortened: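 Inhibition of T3-driven (0.4nM final) beta-lactamase reporter activity was measured over 0.59 nM to 92 uM compound after 18 h at 37 C. The cells were GripTite HEK293 TR-UAS-bla in charcoal/dextran-stripped serum, with CCF4 ratio read-out and IC50 from Hill fits.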

[16] = biological target: Voltage-gated inwardly rectifying potassium channel KCNH2 (Homo sapiens) (UniProt Q12809); test: qHTS Assay for Small Molecule Inhibitors of the Human hERG Channel Activity (AID 588834; active means well fitted inhibition curve with a large enough effect;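 further: top concentration of the series differs between compounds; lower thallium flux fluorescence means stronger hERG block; nearly all actives have a fitted effect of over 50% in size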)
Procedure, shortened: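 Thallium serves as surrogate for K+ influx through BacMam-delivered hERG in U2OS cells. Compounds are added for about 10 minutes after dye loading; stimulation buffer then starts flux, monitored kinetically on FDSS.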

[17] = qHTS assay for small molecule agonists of the antioxidant response element (ARE) signaling pathway (AID 651741; active means well fitted activation curve with a large enough effect in the signal ratio; the % refers to the signal ratio; further: potency means the concentration at half of the fitted maximal effect)
Procedure, shortened: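 Agonist activity is measured as ARE-driven beta-lactamase expression in a stable HepG2 reporter line, using 16 h compound treatment at 37 C and a FRET substrate fluorescence readout after 2 h.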

[18] = qHTS assay for small molecule activators of the nuclear factor-kappa B (NF-kB) signaling pathway (AID 651749; active means well fitted activation curve with a large enough effect in the signal ratio; the % refers to the signal ratio; further: series mostly up to about 77 µM); conditions: NF-kB-bla ME-180 cells, beta-lactamase FRET ratio, 16 h; stronger effect = higher value
Procedure, shortened: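 FRET-based beta-lactamase detection in ME-180 cells reports NF-kB response-element-driven transcription following overnight (16 hr) compound treatment.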

[19] = biological target: Androgen receptor (Homo sapiens) (UniProt P10275); test: qHTS assay for small molecule antagonists of androgen receptor signaling (AID 588516; active means well fitted curve in the direction sought with a large enough effect in the signal ratio, with a control signal flat, not every such curve was filed as active; the % refers to the signal ratio)
Procedure, shortened: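 AR-UAS-bla GripTite HEK 293 cells (2000/well) treated with compound titrations plus 10 nM R1881 for 16 h at 37C. Beta-lactamase read by CCF4 FRET (460/530 nm); IC50 from Hill fits, normalized to R1881 and DMSO control wells.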

[20] = qHTS assay for small molecule activators of the p53 signaling pathway (AID 651743; active means well fitted activation curve with a large enough effect in the signal ratio, not every such curve was filed as active; the % refers to the signal ratio; further: series mostly up to about 92 µM); conditions: HCT-116 p53RE-bla, beta-lactamase FRET ratio, 16 h; stronger effect = higher value
Procedure, shortened: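 A beta-lactamase reporter under p53 response element control, stably carried by HCT-116 cells, reported pathway activation. Test compounds were applied for 16 hours at 37 C, and fluorescence was measured 2 hours after adding the B/G FRET substrate.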

Sequence of Bile acid receptor (Homo sapiens) (Q96RI1 whole entry, looked up): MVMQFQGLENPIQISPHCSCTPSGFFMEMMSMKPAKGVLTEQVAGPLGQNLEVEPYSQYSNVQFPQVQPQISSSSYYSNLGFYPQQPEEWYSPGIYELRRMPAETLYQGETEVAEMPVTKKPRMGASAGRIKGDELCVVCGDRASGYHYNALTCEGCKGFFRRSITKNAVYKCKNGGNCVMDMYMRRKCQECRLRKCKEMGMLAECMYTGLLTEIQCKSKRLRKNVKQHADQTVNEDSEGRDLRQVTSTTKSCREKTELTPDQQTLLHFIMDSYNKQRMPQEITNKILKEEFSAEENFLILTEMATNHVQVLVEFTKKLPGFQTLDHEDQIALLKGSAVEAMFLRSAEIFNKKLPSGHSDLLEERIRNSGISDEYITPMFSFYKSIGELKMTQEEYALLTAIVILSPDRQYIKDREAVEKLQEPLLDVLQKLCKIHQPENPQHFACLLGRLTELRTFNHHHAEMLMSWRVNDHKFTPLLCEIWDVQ
Sequence of Voltage-gated inwardly rectifying potassium channel KCNH2 (Homo sapiens) (Q12809 whole entry, looked up): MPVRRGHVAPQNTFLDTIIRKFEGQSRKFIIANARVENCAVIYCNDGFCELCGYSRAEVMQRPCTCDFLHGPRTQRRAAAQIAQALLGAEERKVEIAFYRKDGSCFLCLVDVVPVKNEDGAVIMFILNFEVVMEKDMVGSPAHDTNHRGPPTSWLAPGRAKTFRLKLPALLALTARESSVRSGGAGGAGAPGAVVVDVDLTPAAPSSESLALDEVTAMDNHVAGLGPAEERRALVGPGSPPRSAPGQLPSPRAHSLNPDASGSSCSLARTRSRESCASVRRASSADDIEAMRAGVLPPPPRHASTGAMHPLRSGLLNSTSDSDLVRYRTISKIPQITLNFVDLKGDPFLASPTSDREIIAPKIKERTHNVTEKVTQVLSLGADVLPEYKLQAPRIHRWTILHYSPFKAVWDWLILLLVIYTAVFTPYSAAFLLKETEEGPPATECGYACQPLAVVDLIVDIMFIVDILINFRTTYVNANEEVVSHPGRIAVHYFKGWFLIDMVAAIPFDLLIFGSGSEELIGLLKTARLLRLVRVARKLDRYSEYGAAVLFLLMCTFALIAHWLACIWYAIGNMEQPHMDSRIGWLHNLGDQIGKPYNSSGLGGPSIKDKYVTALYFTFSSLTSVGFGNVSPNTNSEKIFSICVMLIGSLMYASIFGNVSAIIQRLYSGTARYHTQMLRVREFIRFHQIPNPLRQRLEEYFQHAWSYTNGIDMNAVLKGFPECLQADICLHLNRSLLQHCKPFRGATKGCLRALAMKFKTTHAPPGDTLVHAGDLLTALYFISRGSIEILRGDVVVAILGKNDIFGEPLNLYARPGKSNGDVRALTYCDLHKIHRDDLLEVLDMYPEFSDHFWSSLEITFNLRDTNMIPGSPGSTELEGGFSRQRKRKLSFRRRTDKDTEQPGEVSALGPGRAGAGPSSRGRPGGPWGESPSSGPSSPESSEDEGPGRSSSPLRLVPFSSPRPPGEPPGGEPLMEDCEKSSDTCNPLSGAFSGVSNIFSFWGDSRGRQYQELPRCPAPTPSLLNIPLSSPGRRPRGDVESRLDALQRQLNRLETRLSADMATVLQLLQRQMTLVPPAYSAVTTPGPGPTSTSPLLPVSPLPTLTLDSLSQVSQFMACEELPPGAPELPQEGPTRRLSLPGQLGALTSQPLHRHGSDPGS
Sequence of Peroxisome proliferator-activated receptor gamma (Homo sapiens) (P37231 whole entry, looked up): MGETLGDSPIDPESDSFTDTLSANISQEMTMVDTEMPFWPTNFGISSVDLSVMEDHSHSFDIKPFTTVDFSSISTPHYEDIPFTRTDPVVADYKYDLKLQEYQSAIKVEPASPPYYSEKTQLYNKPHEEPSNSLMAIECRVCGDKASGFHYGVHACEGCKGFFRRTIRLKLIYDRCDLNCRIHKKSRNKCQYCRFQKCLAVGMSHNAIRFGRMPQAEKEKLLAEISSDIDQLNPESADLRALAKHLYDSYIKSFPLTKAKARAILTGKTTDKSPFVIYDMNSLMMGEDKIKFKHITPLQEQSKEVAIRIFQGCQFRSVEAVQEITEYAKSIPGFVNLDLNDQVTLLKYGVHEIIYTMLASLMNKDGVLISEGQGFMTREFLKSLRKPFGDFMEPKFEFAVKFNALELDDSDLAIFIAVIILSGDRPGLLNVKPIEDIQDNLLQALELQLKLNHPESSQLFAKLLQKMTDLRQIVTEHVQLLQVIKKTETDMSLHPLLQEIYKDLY
Sequence of Vitamin D3 receptor (Homo sapiens) (P11473 whole entry, looked up): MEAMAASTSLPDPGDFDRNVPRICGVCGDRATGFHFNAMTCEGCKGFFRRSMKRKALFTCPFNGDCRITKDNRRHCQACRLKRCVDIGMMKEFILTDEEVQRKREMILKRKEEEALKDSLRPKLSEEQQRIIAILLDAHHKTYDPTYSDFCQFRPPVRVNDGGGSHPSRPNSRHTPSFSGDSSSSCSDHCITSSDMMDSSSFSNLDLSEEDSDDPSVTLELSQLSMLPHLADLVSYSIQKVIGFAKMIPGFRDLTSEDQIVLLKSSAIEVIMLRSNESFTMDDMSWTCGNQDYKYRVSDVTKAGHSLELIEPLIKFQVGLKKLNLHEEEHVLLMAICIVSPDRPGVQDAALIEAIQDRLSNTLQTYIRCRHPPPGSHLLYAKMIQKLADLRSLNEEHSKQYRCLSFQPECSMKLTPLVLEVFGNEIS
Sequence of Thyroid hormone receptor beta (Homo sapiens) (P10828 whole entry, looked up): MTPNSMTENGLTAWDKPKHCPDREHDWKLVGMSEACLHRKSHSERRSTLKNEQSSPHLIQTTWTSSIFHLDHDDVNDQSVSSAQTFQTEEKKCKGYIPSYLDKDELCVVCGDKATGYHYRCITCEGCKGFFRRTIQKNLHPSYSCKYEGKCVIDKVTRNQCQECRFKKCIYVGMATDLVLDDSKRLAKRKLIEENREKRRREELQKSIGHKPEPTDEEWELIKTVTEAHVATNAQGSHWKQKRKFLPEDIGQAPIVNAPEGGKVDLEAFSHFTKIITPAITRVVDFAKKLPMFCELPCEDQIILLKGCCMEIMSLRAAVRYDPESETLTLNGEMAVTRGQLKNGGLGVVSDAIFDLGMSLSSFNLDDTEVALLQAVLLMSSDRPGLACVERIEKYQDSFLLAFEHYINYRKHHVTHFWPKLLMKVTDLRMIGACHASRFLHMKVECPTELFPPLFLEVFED
Sequence of Peroxisome proliferator-activated receptor delta (Homo sapiens) (Q03181 whole entry, looked up): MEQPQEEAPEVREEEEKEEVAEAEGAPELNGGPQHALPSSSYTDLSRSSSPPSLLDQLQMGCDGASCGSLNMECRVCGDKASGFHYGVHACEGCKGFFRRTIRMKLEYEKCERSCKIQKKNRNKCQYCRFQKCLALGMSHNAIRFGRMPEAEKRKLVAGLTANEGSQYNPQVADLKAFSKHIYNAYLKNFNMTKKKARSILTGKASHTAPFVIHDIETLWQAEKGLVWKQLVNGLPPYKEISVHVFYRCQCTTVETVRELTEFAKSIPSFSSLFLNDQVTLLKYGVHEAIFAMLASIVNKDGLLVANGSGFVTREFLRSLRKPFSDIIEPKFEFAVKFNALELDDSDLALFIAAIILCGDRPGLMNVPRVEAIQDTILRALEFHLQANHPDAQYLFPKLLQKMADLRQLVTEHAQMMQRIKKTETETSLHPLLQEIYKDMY
Sequence of Retinoic acid receptor RXR-alpha (Homo sapiens) (P19793 whole entry, looked up): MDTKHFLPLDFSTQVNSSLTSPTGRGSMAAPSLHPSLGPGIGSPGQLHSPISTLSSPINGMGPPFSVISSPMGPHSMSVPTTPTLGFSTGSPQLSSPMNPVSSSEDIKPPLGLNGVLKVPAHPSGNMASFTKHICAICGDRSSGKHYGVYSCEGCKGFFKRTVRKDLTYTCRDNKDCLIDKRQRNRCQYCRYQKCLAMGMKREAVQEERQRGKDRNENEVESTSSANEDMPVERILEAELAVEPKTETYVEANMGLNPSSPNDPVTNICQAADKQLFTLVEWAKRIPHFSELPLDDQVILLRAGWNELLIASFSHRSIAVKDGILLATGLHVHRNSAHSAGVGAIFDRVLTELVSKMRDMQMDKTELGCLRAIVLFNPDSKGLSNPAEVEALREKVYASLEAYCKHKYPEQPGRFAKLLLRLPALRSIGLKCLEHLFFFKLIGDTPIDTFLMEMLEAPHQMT
Sequence of Androgen receptor (Homo sapiens) (P10275 whole entry, looked up): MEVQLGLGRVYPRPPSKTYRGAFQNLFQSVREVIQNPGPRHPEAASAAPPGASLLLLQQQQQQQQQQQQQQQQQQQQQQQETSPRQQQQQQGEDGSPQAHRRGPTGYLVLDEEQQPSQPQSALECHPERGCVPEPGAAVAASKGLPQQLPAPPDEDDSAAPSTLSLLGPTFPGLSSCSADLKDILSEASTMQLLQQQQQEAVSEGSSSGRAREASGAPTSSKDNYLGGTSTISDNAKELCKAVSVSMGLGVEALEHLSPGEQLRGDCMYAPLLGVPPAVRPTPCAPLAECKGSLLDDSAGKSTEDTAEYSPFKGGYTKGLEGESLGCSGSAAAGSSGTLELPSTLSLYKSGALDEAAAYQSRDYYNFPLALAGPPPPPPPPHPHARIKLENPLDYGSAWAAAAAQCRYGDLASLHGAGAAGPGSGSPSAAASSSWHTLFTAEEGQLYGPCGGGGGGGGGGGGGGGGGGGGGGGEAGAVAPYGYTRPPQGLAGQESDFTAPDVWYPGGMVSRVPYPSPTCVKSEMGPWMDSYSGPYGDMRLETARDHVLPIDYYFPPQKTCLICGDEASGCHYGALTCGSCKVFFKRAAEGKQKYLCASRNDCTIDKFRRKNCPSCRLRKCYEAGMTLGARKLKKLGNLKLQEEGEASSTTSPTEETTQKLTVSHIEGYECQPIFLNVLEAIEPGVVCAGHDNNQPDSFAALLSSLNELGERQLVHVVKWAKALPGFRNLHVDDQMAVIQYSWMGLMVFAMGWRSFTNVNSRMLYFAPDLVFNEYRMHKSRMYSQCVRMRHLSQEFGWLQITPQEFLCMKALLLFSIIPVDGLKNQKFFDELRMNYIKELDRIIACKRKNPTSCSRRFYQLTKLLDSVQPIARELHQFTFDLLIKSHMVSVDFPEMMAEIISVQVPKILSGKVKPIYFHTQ

Compound | outcome [1] | activation [2] | outcome [3] | max response [4] | Potency [5] | outcome [6] | outcome [7] | outcome [8] | outcome [9] | max response [10] | outcome [11] | outcome [12] | max response [13] [%] | max response [14] | activity change % (negative = inhibition) [15] | Potency [16] | Potency [17] | activation [18] | outcome [19] | activation [20]
Cc1ccc2oc(=O)ccc2c1 | inactive | -1.61% (inactive) | inactive | 1.44% and 30.5% | inactive | inactive | inactive | inactive | inactive | 0.296% and 3.97% | inactive | inactive | -0.906 | -15.9% (inactive) | -13% (inactive) and 13.3% (inactive) | inactive | 8.63 µM (active) | -0.483% (inactive) and -1.78% (inactive) | – | –
CCCC(Cl)CCCC(Cl)CCC(Cl)CCC(Cl)CCC(Cl)CCCC(Cl)CCC (stereo unspecified) | – | 3.07% (inactive) | inactive | -30.6% | inactive | inactive | – | inactive | – | -10.5% | inactive | inactive | -0.455 | -10.6% (inactive) | -14.9% (inactive) | – | – | 0.0275% (inactive) | inactive | 0.55% (inactive)
CC(C)c1ccccc1 | inactive | -12.7% (inactive) | inactive | – | – | inactive | – | inactive | – | -7.95% | inactive | inactive | 7.79 | 6.96% (inactive) | 6.43% (inactive) | – | inactive | -1.2% (inactive) | inactive | 0.723% (inactive)
CC/C=C1/OC(=O)c2ccccc21 | – | -3.66% (inactive) | inactive | 6.22% | inactive | inactive | – | inactive | inactive | 0.089% | inactive | inactive | -8.24 | 8.95% (inactive) | 10.4% (inactive) | inactive | inactive | -0.0092% (inactive) | inactive | -1.64% (inactive)
Cc1ccc(CO)cc1 | inactive | -5.3% (inactive) | inactive | 17.6% | inactive | inactive | inactive | inactive | inactive | -4.09% | inactive | inactive | -4.56 | 0.12% (inactive) | 14.7% (inactive) | inactive | – | -1.4% (inactive) | – | -4.79% (inactive)
CCCCCCCCC/C=C/CC1CC(=O)OC1=O (stereo unspecified) | inactive | 0.907% (inactive) | inactive | – | – | inactive | – | inactive | inactive | -0.831% | inactive | inactive | 1.93 | 19.9% (inactive) | 2.72% (inactive) | inactive | – | -0.282% (inactive) | inactive | 3.69% (inactive)
O=C(O)CCSSCCC(=O)O | inactive | -5.98% (inactive) | inactive | 29.9% | inactive | inactive | – | inactive | – | 1.51% | inactive | inactive | -12 | -2.74% (inactive) | -3.23% (inactive) | inactive | inactive | -1.14% (inactive) | inactive | –
O=[N+]([O-])c1cc(C(F)(F)F)ccc1Cl | – | -0.113% (inactive) | inactive | – | – | inactive | inactive | – | – | -4.02% | inactive | inactive | -1.67 | -6.84% (inactive) | -5.36% (inactive) | inactive | inactive | – | inactive | -0.0124% (inactive)
BrC(Br)C(Br)Br | – | -1.02% (inactive) | – | -3.11% | inactive | inactive | inactive | inactive | – | -10.8% | inactive | inactive | -6.63 | -0.43% (inactive) | 0.66% (inactive) | inactive | – | 2.53% (inactive) | inactive | -2.69% (inactive)
Cc1c(C(=O)O)cccc1[N+](=O)[O-] | inactive | -3.11% (inactive) | inactive | -26.4% | inactive | inactive | inactive | inactive | inactive | -9.97% | inactive | inactive | -4.5 | -1.44% (inactive) | 12.8% (inactive) | inactive | – | 0.0023% (inactive) | – | 1.1% (inactive)
CCCC(C)CO (stereo unspecified) | inactive | – | inactive | -16% | inactive | inactive | inactive | – | – | -14.8% | inactive | inactive | 5 | -5.45% (inactive) | 6.59% (inactive) | inactive | – | -0.126% (inactive) | inactive | 0.0206% (inactive)
Nc1ccc(Cl)cc1[N+](=O)[O-] | – | – | inactive | 66.3% | inactive | inactive | inactive | inactive | inactive | -5.09% | inactive | inactive | -5.59 | -5.85% (inactive) | 1.54% (inactive) | inactive | – | -1.3% (inactive) | inactive | -3.6% (inactive)
Cc1ccc2cccnc2c1 | inactive | -3.65% (inactive) | inactive | – | – | inactive | – | inactive | inactive | 5.51% | inactive | inactive | 6 | 0.426% (inactive) | 17% (inactive) | inactive | inactive | – | inactive | -4.94% (inactive)
CCCCCCCN | inactive | 4.22% (inactive) | inactive | 31.2% | inactive | inactive | inactive | inactive | inactive | -16.2% | inactive | inactive | 3.38 | -5.49% (inactive) | 3.05% (inactive) | inactive | – | – | – | -0.0412% (inactive)
